The record followed here is PubChem BioAssay (NCATS).

The structures appear in SMILES notation. Unmarked numbers belong to inactive results. Records with an inconclusive call do not appear. The list shows a part of the results. The source made the active and inactive calls. Unless noted, calls come from the whole dose curve; as a rule, active = well fitted curve in the direction sought with a large enough effect; inconclusive = small, poorly fitted or top-dose-only effect, or another doubt; inactive = no such curve, though single readings can be large; an effect the other way counts as inactive or inconclusive.

For experiment [1], the target named is Rap guanine nucleotide exchange factor 3 (Homo sapiens) (UniProt O95398). The experiment is described as follows: Confirmatory qHTS for agonist of cAMP-regulated guanine nucleotide exchange factor 3 (EPAC1) (AID 1645881).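 Note: EPAC1 catalysed release of BODIPY-GDP from Rap1B seen as fluorescence loss; 100% = effect of cAMP agonist control; nearly all actives have a fitted effect of over 75% in size.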 Particulars: EPAC1 Rap1B BODIPY-GDP exchange fluorescence; series mostly up to 154 µM.
Rap guanine nucleotide exchange factor 3 (Homo sapiens), sequence (O95398 whole entry, looked up): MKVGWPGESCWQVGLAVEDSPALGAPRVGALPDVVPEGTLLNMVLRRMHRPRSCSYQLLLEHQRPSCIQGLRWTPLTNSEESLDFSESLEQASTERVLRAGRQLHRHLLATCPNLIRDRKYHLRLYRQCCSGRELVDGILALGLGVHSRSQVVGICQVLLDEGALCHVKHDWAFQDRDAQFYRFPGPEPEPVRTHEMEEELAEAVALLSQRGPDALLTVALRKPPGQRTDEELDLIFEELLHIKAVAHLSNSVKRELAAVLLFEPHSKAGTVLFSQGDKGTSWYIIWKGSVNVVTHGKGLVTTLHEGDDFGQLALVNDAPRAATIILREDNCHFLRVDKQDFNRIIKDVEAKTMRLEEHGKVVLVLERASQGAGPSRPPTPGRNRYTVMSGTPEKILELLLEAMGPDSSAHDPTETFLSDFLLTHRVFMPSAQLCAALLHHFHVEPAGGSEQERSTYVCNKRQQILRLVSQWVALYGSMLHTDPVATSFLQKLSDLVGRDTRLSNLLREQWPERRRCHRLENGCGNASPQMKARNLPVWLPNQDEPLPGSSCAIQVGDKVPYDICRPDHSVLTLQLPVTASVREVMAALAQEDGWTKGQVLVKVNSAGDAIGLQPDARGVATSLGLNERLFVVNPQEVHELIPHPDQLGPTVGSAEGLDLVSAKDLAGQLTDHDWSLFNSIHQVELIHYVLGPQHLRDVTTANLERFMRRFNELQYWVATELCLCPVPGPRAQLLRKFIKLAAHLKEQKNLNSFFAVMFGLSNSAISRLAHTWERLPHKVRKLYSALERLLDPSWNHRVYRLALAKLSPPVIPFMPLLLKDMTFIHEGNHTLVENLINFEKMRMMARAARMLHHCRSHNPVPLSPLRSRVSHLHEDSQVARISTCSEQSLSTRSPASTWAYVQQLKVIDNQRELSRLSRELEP
The target in experiment [2] is Rap guanine nucleotide exchange factor 4 (Homo sapiens) (UniProt Q8WZA2). Nature of the experiment: Confirmatory qHTS for antagonist of cAMP-regulated guanine nucleotide exchange factor 4 (EPAC2) (AID 1645885). For activity change, negative = inhibition: % is set by controls: 0 for no effect and ±100 for the full control effect. Note: nearly all actives have a fitted effect of over 25% in size. Particulars: EPAC2 Rap1B-BODIPY-GDP exchange fluorescence, biochemical; series mostly up to 12.7 µM. (In qHTS, concentration-response curves come from the screen itself.)
Rap guanine nucleotide exchange factor 4 (Homo sapiens), sequence (Q8WZA2 whole entry, looked up): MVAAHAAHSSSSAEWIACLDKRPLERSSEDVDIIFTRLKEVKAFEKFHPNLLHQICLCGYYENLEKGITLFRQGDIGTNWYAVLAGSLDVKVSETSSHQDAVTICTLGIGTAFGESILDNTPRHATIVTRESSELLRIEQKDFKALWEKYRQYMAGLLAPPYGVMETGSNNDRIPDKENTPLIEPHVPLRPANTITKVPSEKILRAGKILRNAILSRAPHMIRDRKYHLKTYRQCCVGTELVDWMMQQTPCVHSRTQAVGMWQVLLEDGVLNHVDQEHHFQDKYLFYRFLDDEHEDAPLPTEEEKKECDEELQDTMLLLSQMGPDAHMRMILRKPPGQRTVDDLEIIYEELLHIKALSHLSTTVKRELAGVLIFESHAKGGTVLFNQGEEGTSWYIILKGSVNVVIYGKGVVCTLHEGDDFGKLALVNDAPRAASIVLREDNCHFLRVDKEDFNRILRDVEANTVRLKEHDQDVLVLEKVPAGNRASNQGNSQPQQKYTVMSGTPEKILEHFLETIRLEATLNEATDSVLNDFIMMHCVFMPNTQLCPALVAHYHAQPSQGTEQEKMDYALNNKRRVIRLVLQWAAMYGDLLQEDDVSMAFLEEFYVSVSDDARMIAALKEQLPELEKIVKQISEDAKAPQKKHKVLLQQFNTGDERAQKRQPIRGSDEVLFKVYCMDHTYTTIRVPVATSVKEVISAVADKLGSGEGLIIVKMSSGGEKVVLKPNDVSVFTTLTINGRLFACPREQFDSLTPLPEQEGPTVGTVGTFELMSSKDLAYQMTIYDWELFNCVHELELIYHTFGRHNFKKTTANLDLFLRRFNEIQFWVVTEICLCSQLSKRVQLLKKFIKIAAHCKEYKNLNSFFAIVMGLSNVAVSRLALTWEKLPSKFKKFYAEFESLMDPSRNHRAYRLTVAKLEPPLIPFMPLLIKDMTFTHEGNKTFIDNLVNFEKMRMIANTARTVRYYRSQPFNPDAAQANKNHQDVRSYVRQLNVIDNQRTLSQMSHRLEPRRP

For experiment [3] the target is unchanged. The experiment is described as follows: Confirmatory qHTS for agonist of cAMP-regulated guanine nucleotide exchange factor 4 (EPAC2) (AID 1645884). For activation: % is set by controls: 0 for no effect and ±100 for the full control effect.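 Note: nucleotide exchange releases bodipy-GDP from Rap1 and this lowers its fluorescence; nearly all actives have a fitted effect of over 65% in size.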 Note: potency is the fitted concentration of half-maximal effect. The conditions noted are these: EPAC2 GEF activity, Rap1B-BODIPY-GDP fluorescence; series mostly up to 154 µM.
Experiment [4] deals with Rap guanine nucleotide exchange factor 3 (Homo sapiens) (UniProt O95398). The experiment is described as follows: Counterscreen qHTS for agonist of cAMP-regulated guanine nucleotide exchange factor 3 (EPAC1) (AID 1645889). Note: % of control where 0% means no effect; nearly all actives have a fitted effect of over 40% in size. Particulars: EPAC1 Rap1B-BODIPY-GDP exchange, fluorescence; series mostly up to 154 µM. Summed up: (§1)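 Rap1B–BODIPY-GDP (250 nM) with 50 uM GDP; compounds pin-transferred to 9.74 nM–152 uM final (activator) or from 7.32 nM upwards (inhibitor). Fluorescence Ex/Em 480/540 nm read at 5 and 30 min, then after adding cAMP or buffer, at room temperature.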

Experiment [5] has as its target Flap endonuclease 1 (Homo sapiens) (UniProt P39748). Nature of the experiment: qHTS Assay for the Inhibitors of FEN1: Confirmatory Assay for Cherry-picked Compounds (AID 720498). Note: potency is the fitted concentration of half-maximal effect; nearly all actives have a fitted effect of over 60% in size. Particulars: FEN1 flap cleavage, TAMRA/BHQ2 fluorogenic DNA substrate. Summed up:
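FEN1 at 10 nM was preincubated with compound for 15 min at room temperature, then 50 nM (final) double-flap DNA substrate was added. TAMRA fluorescence released from the BHQ-2-quenched flap was read at 0 and 15 min (ex 525/em 598 nm).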

Experiment [6] deals with Cytochrome P450 3A4 (Homo sapiens) (UniProt P08684). Nature of the experiment: qHTS Assay for Inhibitors and Substrates of Cytochrome P450 3A4 (AID 884). Note: potency is the fitted concentration of half-maximal effect; nearly all actives have a fitted effect of over 50% in size. The conditions noted are these: recombinant CYP3A4, Luciferin-PPXE luminescence; series mostly up to 57.1 µM. Summed up:
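20 nM human CYP3A4 with 25 uM Luciferin-PPXE (at KM) in 200 mM KPO4, preincubated 10 min with compound; NADPH regeneration started a 60 min RT reaction. Luciferin detected by luminescence, normalized to 57 uM ketoconazole as full inhibition.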

Experiment [7] has the same target. The experiment is described as follows: qHTS Assay for Activators of Cytochrome P450 3A4 (AID 885). Note: nearly all actives have a fitted effect of over 65% in size. The conditions noted are these: recombinant CYP3A4, Luciferin-PPXE luminescence, 60 min; series mostly up to 57.1 µM. The procedure, abridged:
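Signal was normalized against complete inhibition by 57 uM ketoconazole. The reaction used 20nM CYP3A4 with 25uM Luciferin-PPXE, 10-min compound preincubation and a 60-min NADPH-supported step at RT.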

Experiment [8] in a line: Confirmation and Secondary Assay for Modulators of Hemoglobin Beta Chain Splicing at IVS2 654 locus (AID 910).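 Note: HeLa cells stably carrying EGFP split by mutant beta-globin IVS2-654 intron; % of control where 0% means no effect.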 The conditions noted are these: HeLa EGFP-654 splicing reporter, GFP fluorescence, 48 h; series mostly up to 46.1 µM. The procedure, abridged:
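HeLa cells stably expressing EGFP interrupted by β-globin IVS2-654 intron, seeded overnight in Opti-MEM/2% FCS, then treated 2 days at 37 °C. Restored splicing read as total peak GFP intensity per well by laser scanning cytometry (488 nm excitation, 500–520 nm emission); 500 nM antisense PNA as control.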

Experiment [9] can be described thus: Confirmation and Secondary Assay for Modulators of Hemoglobin Beta Chain Splicing at IVS2 705 locus (AID 930).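 Note: HeLa cells stably expressing the EGFP-705 splicing reporter; GFP fluorescence per well restored by corrected splicing of the IVS2-705 intron in EGFP; % of control where 0% means no effect.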 The conditions noted are these: HeLa EGFP-705 splicing reporter, GFP fluorescence, 48 h; series mostly up to 46.1 µM. Summed up:
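Assay measures total GFP intensity per well in HeLa EGFP-705 cells after 2 days with compound; mis-splicing normally truncates EGFP, so fluorescence indicates corrected splicing.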

A short description of experiment [10]: AP1 Signaling Pathway (AID 357; active = well fitted curve in either direction with a large enough effect, not every such curve was filed as active;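 note: ME-180 reporter cells stimulated with EGF at its EC50 level; % is set by controls: 0 for no effect and ±100 for the full control effect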). Particulars: ME-180 AP-1-bla reporter, EGF-induced, beta-lactamase ratio, 5 h; at 7.69 µM (top of the series) unless noted. The procedure, abridged:
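Beta-lactamase reporter under AP-1 response element, ME-180 background. Stimulus: EC50 EGF. Compound exposure 5 h, 37 °C. Detection: CCF4, 2.5 h RT, 460/530 nm. Values: AC50 from titration.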

Experiment [11] can be described thus: Stat Signaling Pathway (AID 446; active = well fitted curve in either direction with a large enough effect, not every such curve was filed as active;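 note: ME-180 cervical cancer cells given 40 pM IL-6 alongside compound; SIE-controlled beta-lactamase reporter measured as 460/530 nm FRET emission ratio; % is set by controls: 0 for no effect and ±100 for the full control effect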). Particulars: ME-180 SIE beta-lactamase reporter, IL-6 stimulated, 5 h; series mostly up to 7.69 µM. Summed up: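 Reporter line: ME-180 cervical carcinoma, SIE-beta-lactamase. Treatment: compound with 40 pM IL-6, 5 hrs, 37 C, in low-serum OPTI-MEM with 10 mM HEPES pH 7.3. Detection: 460/530 nm fluorescence.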
Experiment [12] has as its target Glucocorticoid receptor (Homo sapiens) (UniProt P04150). The experiment is described as follows: GR-GFP Redistribution (AID 450;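 active = compounds whose dose series gives a full or clear partial fitted curve of increased nuclear translocation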; note: potency is the fitted concentration of half-maximal effect). Particulars: U2OS GR-GFP nuclear translocation, laser cytometry, 2 h.
Experiment [13] addresses Rap guanine nucleotide exchange factor 3 (Homo sapiens) (UniProt O95398). The experiment is described as follows: Counterscreen qHTS for antagonist of cAMP-regulated guanine nucleotide exchange factor 3 (EPAC1) (AID 1645888).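 Note: fluorescence loss as bound BODIPY-GDP is released from Rap1B; % of control where 0% means no effect.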 Particulars: Rap1B-BODIPY-GDP nucleotide exchange, fluorescence; series mostly up to 154 µM. The procedure, abridged:
as §1
For orientation: The purpose of a counterscreen is to sort out artefacts and off-target activity.

Cytochrome P450 3A4 (Homo sapiens), sequence (P08684 whole entry, looked up): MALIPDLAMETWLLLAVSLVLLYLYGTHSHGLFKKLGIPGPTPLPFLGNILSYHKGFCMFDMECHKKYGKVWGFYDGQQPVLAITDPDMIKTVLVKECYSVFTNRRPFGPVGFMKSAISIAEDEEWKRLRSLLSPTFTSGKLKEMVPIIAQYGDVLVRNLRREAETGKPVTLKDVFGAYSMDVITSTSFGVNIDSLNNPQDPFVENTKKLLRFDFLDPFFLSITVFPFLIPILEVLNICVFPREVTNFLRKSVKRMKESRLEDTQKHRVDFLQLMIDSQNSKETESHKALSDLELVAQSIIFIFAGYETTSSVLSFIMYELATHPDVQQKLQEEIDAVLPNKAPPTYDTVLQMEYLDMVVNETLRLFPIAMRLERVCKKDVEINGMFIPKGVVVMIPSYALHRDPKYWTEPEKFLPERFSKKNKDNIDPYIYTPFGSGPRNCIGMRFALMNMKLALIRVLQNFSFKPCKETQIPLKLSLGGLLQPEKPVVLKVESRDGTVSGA
Glucocorticoid receptor (Homo sapiens), sequence (P04150 whole entry, looked up): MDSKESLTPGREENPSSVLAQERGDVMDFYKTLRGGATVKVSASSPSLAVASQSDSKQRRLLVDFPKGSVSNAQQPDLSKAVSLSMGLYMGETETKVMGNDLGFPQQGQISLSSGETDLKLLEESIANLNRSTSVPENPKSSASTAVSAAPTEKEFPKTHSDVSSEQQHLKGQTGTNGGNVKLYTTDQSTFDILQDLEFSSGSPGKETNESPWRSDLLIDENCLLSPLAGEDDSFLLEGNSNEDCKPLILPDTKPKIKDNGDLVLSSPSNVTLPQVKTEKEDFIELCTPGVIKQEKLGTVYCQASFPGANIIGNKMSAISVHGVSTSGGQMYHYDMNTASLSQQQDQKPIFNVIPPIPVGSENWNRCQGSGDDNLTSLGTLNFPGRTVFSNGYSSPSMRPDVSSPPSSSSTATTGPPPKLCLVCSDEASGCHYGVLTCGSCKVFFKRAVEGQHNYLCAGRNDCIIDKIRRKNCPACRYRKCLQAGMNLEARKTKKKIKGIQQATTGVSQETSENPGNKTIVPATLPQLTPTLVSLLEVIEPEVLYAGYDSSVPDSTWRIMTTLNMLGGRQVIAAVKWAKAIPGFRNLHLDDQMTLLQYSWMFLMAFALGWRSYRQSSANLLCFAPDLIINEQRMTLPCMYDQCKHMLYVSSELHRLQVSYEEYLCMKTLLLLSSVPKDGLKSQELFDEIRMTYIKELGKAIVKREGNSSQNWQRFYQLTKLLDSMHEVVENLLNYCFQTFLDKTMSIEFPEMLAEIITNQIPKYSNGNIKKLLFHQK
Flap endonuclease 1 (Homo sapiens), sequence (P39748 whole entry, looked up): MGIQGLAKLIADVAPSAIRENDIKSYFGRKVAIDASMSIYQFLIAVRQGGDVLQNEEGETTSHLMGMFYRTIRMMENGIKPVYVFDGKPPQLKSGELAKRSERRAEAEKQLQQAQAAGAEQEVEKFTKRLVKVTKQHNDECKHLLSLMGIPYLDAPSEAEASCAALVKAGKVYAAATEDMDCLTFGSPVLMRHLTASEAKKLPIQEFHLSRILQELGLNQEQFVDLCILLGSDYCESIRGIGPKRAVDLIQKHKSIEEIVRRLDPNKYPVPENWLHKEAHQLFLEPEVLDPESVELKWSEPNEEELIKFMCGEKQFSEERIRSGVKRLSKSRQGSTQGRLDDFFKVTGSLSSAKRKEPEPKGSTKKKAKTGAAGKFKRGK

With `Cc1cccc(C)c1Nc1c(-c2ccc(Cl)s2)nc2ncccn12`, the Potency result in experiment [1] and in [2] was “inactive” throughout.
As to `CCCCOc1ccc(C(=O)N/N=C/c2cn[nH]c2-c2ccc(OC)c(OC)c2)cc1`, the Potency entry in experiment [1], in experiment [3] and in experiment [4] was “inactive” throughout.
Consider `CCOC(=O)c1c(NC(=O)C2C3C=CC(C3)C2C(=O)O)sc2c1CCC(CC)C2` (stereo not drawn), for which the Potency result in [1], in experiment [3] and in [4] was “inactive” throughout.
For the molecule `O=C1CN(C(=O)c2c(F)cccc2Cl)C(c2ccc(F)cc2)c2cc(Br)ccc2N1` (stereo not drawn), the Potency entry in experiment [1] and in experiment [2] was “inactive” each time.
As to `CC(C)(C)c1cc(NCCCn2ccnc2)n2ncc(-c3ccccc3)c2n1`, the Potency result in experiment [1] and in experiment [2] was “inactive” each time.
Consider `CCCCN(C=O)c1c(CC)nc2c(OCc3ccc(C(F)(F)F)cc3)cccn12`, for which the Potency entry in [1], in [3] and in experiment [4] was “inactive” each time.
For the molecule `CN1C(=O)/C(=C2/C=Cc3ccccc3N2CCCS(=O)(=O)O)SC1=S`, the Potency entry in experiment [1], in experiment [3] and in [4] was “inactive” in each case.
Regarding `C=CCN(C(=O)Cn1ncc2c1-c1cc(C)ccc1OC2)c1ccccc1`, the Potency result in experiment [1], in experiment [3] and in experiment [4] was “inactive” in each case.
For `CCN1CCN(S(=O)(=O)c2ccc(Cl)c(C(=O)N(C)Cc3cccc(Cl)c3Cl)c2)CC1`, the Potency result in [1], in experiment [3] and in experiment [4] was “inactive” each time.
As to `CCN1/C(=C\c2ccc3ccccc3[n+]2CC)Sc2cc(C)ccc21`, the Potency in [5] was 21.3 µM (active). Moreover, the Potency result in experiment [1] and in [3] was “inactive” throughout.
Turning to `O=S(=O)(c1cc(C(F)(F)F)ccc1Cl)N1CCN(c2ncnc3ccccc23)CC1`, the Potency entry in [1], in [3] and in experiment [4] was “inactive” throughout.
Take `O=c1c2ccccc2c(C=Nc2ccc(O)cc2)c(O)n1-c1nccs1`: the Potency entry in [1] and in experiment [2] was “inactive” in each case.
Regarding `O=C(CSc1nnc(SCc2ccc(Cl)cc2)s1)N/N=C/c1ccc(C(=O)O)cc1`, the Potency entry in experiment [1], in [3] and in experiment [4] was “inactive” each time.
`COc1ccc(CN(C)C(=O)c2ccc(OCC(=O)Nc3cccc(C(F)(F)F)c3)c(OC)c2)c(OC)c1`: the Potency result in [1], in [3] and in experiment [4] was “inactive” throughout.
Take `Cc1ccc(C)c(-c2csc(N)c2C(=O)OC(C)C)c1`: the Potency entry in experiment [1] was “inactive”. In addition, the activation was 7.03% [at 17.1 µM, percent relative to cAMP agonist control] in experiment [3] and 30% [at 30.8 µM] in [4].
As to `COc1ccc2c(c1)OCC(Cc1ccc(OC)c(OC)c1)C2=O` (stereo not drawn), the Potency in experiment [6] is 15.8 µM (active). Besides, the result in experiment [7] was inactive. Moreover, the Potency entry in [8], in experiment [9], in experiment [1] and in [3] was “inactive” each time.
`COc1ccccc1NS(=O)(=O)c1ccc2ccccc2c1`: in experiment [1], the Potency entry is “inactive”. The activation in [3] is 0% [at 17.1 µM, percent relative to cAMP agonist control]; in experiment [4] it was 16.4% [at 30.8 µM].
Take `O=C(Nc1ncccc1O)c1c(O)c2ccccc2[nH]c1=O`: the Potency entry in experiment [1] and in experiment [4] was “inactive” each time. In addition, the Potency in experiment [3] is 100 µM (active).
For the molecule `COc1cccc(/C=C2/NC(=O)N(CC(=O)Nc3ccc(C)cc3)C2=O)c1OCc1cccc(C(=O)O)c1`, the Potency entry in [1], in [3] and in experiment [4] was “inactive” throughout.
On to `CC(C)CCNC(=O)C(CC(C)C)N(Cc1ccc2c(c1)OCO2)C(=O)c1snc(C(N)=O)c1N` (stereo not drawn), for which the Potency result in experiment [1], in [3] and in [4] was “inactive” throughout.
Turning to `CN(CC(=O)Nc1ccccc1Cl)C(=O)c1ccc(-c2cccc(C(F)(F)F)c2)o1`, the Potency entry in [1], in [3] and in experiment [4] was “inactive” each time.
On to `CC1COc2ccccc2N1S(=O)(=O)c1ccc(Cl)cc1` (stereo not drawn), for which the Potency entry in experiment [1], in experiment [3] and in experiment [4] was “inactive” in each case.
`O=C(O)c1cc(NN=C2c3ccccc3-c3ccccc32)ccc1Cl`: the Potency entry in [1], in [3] and in experiment [4] was “inactive” in each case.
With `CCCCC[C@H](C)N1C[C@@H](COCc2ccccc2)Oc2cc(N3CC[C@H](N(C)C)C3)ccc2S1(=O)=O`, the Potency result in experiment [1], in experiment [3] and in experiment [4] was “inactive” throughout.
`CC(NC(=O)COC(=O)C1CCN(c2ccc(C(F)(F)F)cn2)CC1)c1ccc(Br)cc1` (stereo not drawn): the Potency result in [1], in experiment [3] and in experiment [4] was “inactive” in each case.
In the case of `CCOc1ccc(C(=O)CCN2CCCCCC2)cc1`, the Potency entry in experiment [1], in [3] and in [4] was “inactive” each time.
`COc1ccc(C(=O)c2ccccc2Cl)cc1OC`: the Potency result in experiment [1], in [3] and in experiment [4] was “inactive” in each case.
With `COc1cc(C(=O)N(C)CCOc2ccccc2)ccc1OCC(=O)Nc1cccc(C(F)(F)F)c1`, the Potency entry in experiment [1], in [3] and in experiment [4] was “inactive” throughout.
Consider `COC(=O)c1ccc(OCC2c3cc(OC)c(OC)cc3CCN2C(=O)c2ccc(OC)cc2)cc1` (stereo not drawn), for which the Potency result in experiment [1] and in experiment [2] was “inactive” in each case.
Regarding `COC(=O)C1CCN(c2nc3ccccc3nc2C(C#N)C(=O)NCCc2ccccc2)CC1` (stereo not drawn), the activity change, negative = inhibition in experiment [10] was -19.5% [at 17.2 µM]. Further, the molecule was classed as inactive in experiment [11]. For the same molecule, in [12], the Potency is more than 20.6 µM. For the same molecule, the Potency result in experiment [1], in experiment [3] and in experiment [4] was “inactive” throughout.
Take `CN(C)c1ccc(/C=C2\C(=N)N3N=C(CC(=O)N4CCCCC4)SC3=NC2=O)cc1`: the Potency result in experiment [1], in experiment [2], in experiment [13] and in [4] was “inactive” in each case.
Consider `Cc1cccc(Cn2nnc3c(=O)[nH]c(C4CCCN(C(=O)c5ccc(C(C)(C)C)cc5)C4)nc32)c1` (stereo not drawn), for which the Potency entry in experiment [1] and in experiment [4] was “inactive” each time. Moreover, the outcome in experiment [2] was “inactive [at 12.7 µM]”.
